Measured values reported in ChEMBL document CHEMBL4513216, “Probing the Open Global Health Chemical Diversity Library for Multistage-Active Starting Points for Next-Generation Antimalarials” (ACS Infect Dis, 2020).
In all, about 69,000 compounds went through this assay and about 8,600 (12%) showed an effect of 50% or more. Shown is part of a subset that was picked to be rich in strong results.

Test system: Plasmodium berghei
Experiment: Screen against P. berghei liver stage (PbLuc), transformed with Luciferase, at 10uM
Format: functional, HepG2
Conditions: tested at 10 uM

SMILES	INHIBITION [%]
O=C([C@H]1CC[C@@H]2[C@@H](CCN2Cc2nccs2)O1)N1CCCCO1	19.5
CC(=O)N1C[C@@H](c2ccsc2)[C@@H]2CN(CC3CCCCC3)CC[C@@H]21	30.8
CN(Cc1ccccc1F)C(C(N)=O)c1ccccc1 (stereo not given)	50.8
CS(=O)(=O)NC[C@]12COC[C@H]1CN(C(=O)C1CC=CC1)C2	23.1
Cc1nc(CN2CCN(CC(O)CN3CCOCC3)CC2)oc1C (stereo not given)	4.34
CC(C)CN1C(=O)CO[C@@H]2CN(C(=O)CC(F)(F)F)C[C@H]21	54.1
CS(=O)(=O)NC[C@]12COC[C@H]1CN(C(=O)C1CC(F)(F)C1)C2	57.5
O=C(N1CCCO1)[C@@]12CCO[C@@H]1CCN(Cc1ccc(F)cc1)C2	-47.8
CC(C)N1CCc2[nH]nc(C(=O)N3CCN(C)CC3)c2C1	1.34
CCN(CC)CCNC(=O)c1ccc(-n2ccc3ccccc32)s1	75.1
CC(=O)N1CCN(CC(C)(O)c2cccc(C(F)(F)F)c2)CC1 (stereo not given)	33.3
CC(NC(=O)NCCNc1cnccn1)c1cccs1 (stereo not given)	-0.847
CCn1[nH]c(C)c2c(C(F)(F)F)cc(=O)nc1-2	31.7
Cn1c(=O)n(C)c2nc(Cl)c(CC(=O)c3ccc(F)cc3)n2c1=O	48.3
CCCC(=O)NCCc1nc(N(C)C)ncc1-c1ccncc1	1.2
CCC(C)(C)CC(=O)NC(C)C(=O)Nc1ccc(-n2cncn2)cc1 (stereo not given)	26
Cc1noc(CS(=O)(=O)CC(=O)NC(C)c2ccccc2)n1 (stereo not given)	31.2
O=C1CCCN1Cc1ccc(C(=O)N2CCCC2c2cccs2)cc1 (stereo not given)	4.52
CC(C)(C)c1coc([C@@H]2COCCN2Cc2ccccc2)n1	3.25
O=c1c(NCCNCCO)c(N2CCN(c3ccccc3)CC2)c1=O	55.5
O=C(Nc1cc2c(cc1Br)OCCO2)NC1CCS(=O)(=O)C1 (stereo not given)	11.8
Cc1nc2ccc(C(=O)N3CC[C@H](O)[C@@H](N4CCOCC4)CC3)cc2[nH]1	-5.71
COCCC(C)NC(=O)N1CCC(n2ccc(C(F)(F)F)n2)CC1 (stereo not given)	15.7
CC(C)CNC(=O)C1(Cc2ccccc2-c2cccs2)CCNC1 (stereo not given)	14.7
CCC1CN(CCCO)c2ccccc2O1 (stereo not given)	29.8
Cc1cc(C)c(C#N)c(NCCSc2nncn2C)n1	7.45
CC(=O)N1CCn2c(-c3ccccc3)cnc2C12CCNCC2	33

SMILES	INHIBITION [%]
CN(C)Cc1cnc(C2CCN(C(=O)c3cccc(F)c3)C2)[nH]1 (stereo not given)	41.7
O=C([C@@H]1CCO[C@@H]2CCN(CC3CC3)C[C@H]21)N1CCCC1	57.5
O=C(c1cccnc1)N1CCOCC2(CCN(c3ncccn3)C2)C1 (stereo not given)	-62.6
Cc1noc(C)c1CN1CC[C@H]2C[C@@H](c3ccncn3)O[C@@H]2C1	21.6
Cn1cc(C2COC3(CCN(C(=O)Cc4ccccc4)CC3)C2)cn1 (stereo not given)	48.4
COc1cc(N2CC[C@@H](O)[C@@H]2Cc2cccnc2)ncn1	85.8
Cc1oncc1C(=O)N1CCC2(CCN(Cc3cccnc3)C2=O)C1 (stereo not given)	5.41
CC(C)(C)OC(=O)N1CC(=O)N(Cc2ccco2)CC(O)C1 (stereo not given)	29.8
Cc1c[nH]c(CN2CCC3(CCCN(Cc4ccc(F)c(F)c4)C3)C2)n1 (stereo not given)	42.2
CSCCC(NC(=O)c1ccc2ccccc2n1)C(=O)O (stereo not given)	42.6
Cc1nnc(C(C)NCC2(c3ccc(F)cc3)CCCCC2)o1 (stereo not given)	-14.6
CS(=O)(=O)NC[C@]12COC[C@H]1CN(CC1CCC1)C2	66.6
CC(C)(C)c1ccc(C(=O)NCCCNC(=O)c2cnccn2)cc1	-23.45
CCc1cc(=O)n(CCNC(=O)Nc2ccc(OC(F)(F)F)cc2)cn1	28
O=C([C@H]1C[C@H]2OCC[C@H]2N(CC2CC2)C1)N1CCCC1	82.2
CN(C)c1ncnc2c1CCN(CC1CCOC1)CC2 (stereo not given)	19.9
O=C(NC1CC1)[C@@H]1CCO[C@@H]2CCN(C3CCCC3)C[C@H]21	3.25
COc1cc2c(nn1)CCN(Cc1nnc(Cc3ccccc3)o1)C2	88.5
CC(NC(=O)COc1cccc[n+]1[O-])C1CC1 (stereo not given)	76.7
CCn1c2c(ccc1=O)CC(NCc1cnn(C)c1)CC2 (stereo not given)	12.2
C=Cc1cccc(CN2C[C@@H]3CC[C@H]2CN(Cc2c(C)noc2C)C3)c1	-19.2
COc1cccc(CN2CCC3(CCN(c4ncc(F)cn4)CC3)C2)c1	46.7
CCn1nc(C)cc1C(=O)N1C[C@@H]2C[C@@H](C)O[C@@H]2C1	1.7
Cc1nn(C)c(N2CCOCC2)c1CNCc1ccc2c(c1)OCO2	7.67
CS(=O)(=O)N1CCC2(CCN(C(=O)c3cccnc3)CC2)C1	58.8
O=C(Nc1cccc(F)c1)C1=NOC2(CCNCC2)C1	-2.41
CC(=O)N1CCO[C@@H]2CN(S(=O)(=O)C3CC3)CC[C@@H]2C1	37.6

SMILES	INHIBITION [%]
Cc1nccn1[C@@H]1CC[C@@H](N(C)S(=O)(=O)c2ccccc2F)[C@H]1O	-0.05
c1ccc2sc(N3CCC4(CCCN4Cc4ncc[nH]4)CC3)nc2c1	51.6
CC(=O)NCc1noc2c1CN(Cc1cnn(C)c1)CC2	46.7
CC(=O)N[C@@H]1CN(C(=O)Cc2coc3cc(C)ccc23)C[C@H]1O	-5.8
CC(NC(=O)NCCCn1cccn1)c1ccc2c(c1)OCCCO2 (stereo not given)	-6.7
CCOC(=O)COc1ccc(C(C)=O)c(O)c1	38.2
Cc1cc(C)c2cc(CNC3CCCCC3)c3nn(C)c(=O)n3c2c1	73.8
CNC(=O)[C@@]12CCC3(CCN(C(=O)COC)CC3)[C@@H]1CN(S(C)(=O)=O)C2	-16.2
c1cncc(-c2nnc([C@H]3CCN(CC4CCCCC4)C3)o2)c1	55.9
Cc1cc(OCC(=O)NCc2ccc(F)cc2)nnc1C	-3.08
Cc1ccc(NC2CCN(C(=O)COC3CCCCC3)CC2)nn1	-7.81
CC(C)N1CCC(Cc2cncc(-c3cc(F)ccc3C(=O)O)n2)CC1	41.2
CC(NC(=O)N(C)CCOc1ccccc1F)c1nncn1C (stereo not given)	7.08
Cc1nccn1[C@@H]1CC[C@@H](N(C)S(=O)(=O)c2cccc(F)c2)[C@H]1O	16.96
COCCN1CCOCC12CCN(Cc1ccn(C)n1)CC2	34.6
COc1ccc(CNC(=O)c2ccc(Br)cn2)cc1	49
Cc1cccc(CN2CC3(CCN(C(=O)N(C)C)CC3)OCC2=O)n1	30.3
CCc1nnc(CN(CC)C(=O)C2CC(=O)N(Cc3cccnc3)C2)o1 (stereo not given)	23.5
CCCN1C[C@H](NC(=O)c2ccccc2F)[C@@H](c2ccc(OC)cc2)C1	54.4
OC1(CN2CCC(Oc3cccc(C(F)(F)F)c3)CC2)CNCCOC1 (stereo not given)	37.1
CC(C)c1nc(CN2CCOC(Cn3cncn3)C2)no1 (stereo not given)	-15.5
Cc1[nH]c2ccccc2c1-c1ccnc(NCCN2CCOCC2)n1	62.2
N#Cc1cccnc1N1CCCC(CO)(CCOc2ccccc2)C1 (stereo not given)	23.8
COc1ccc2c(ccn2CCC(=O)NCCCC(=O)O)c1	24.7
Cc1nnc(NCc2cccc(OCc3ccccn3)c2)c(C#N)c1C	40.1
CNC(=O)[C@H]1C[C@@H]2CN(Cc3csc(C)n3)C[C@@H]2N1S(C)(=O)=O	28.5
O=C(C[C@@H]1COC[C@H]2CN(CC3CC3)C[C@@H]12)N1CCCCO1	16.9

SMILES	INHIBITION [%]
N#Cc1cccc(NC(=O)N(CC(F)F)C2CC2)c1	24.3
COC(=O)c1ccc2c(c1)CCCN2S(=O)(=O)c1cn(C)c(C)n1	2.25
CC(C)c1sc(Br)nc1C(=O)NCc1ccco1	-7.81
NCCN1CCC(c2nnc(Cn3ccnc3)n2C2CC2)CC1	62.3
CC(C)(C)NC(=O)CNC(=O)Nc1cc(-c2ccccc2)ns1	26
CCCS(=O)(=O)N1C[C@@H]2CN(Cc3cccs3)CCO[C@@H]2C1	-2.46
CCOc1cc(CNC(C)c2sccc2C)ccn1 (stereo not given)	66.9
CN1CCN(CC2CC2)C(=O)C12CCN(C(=O)CC(F)(F)F)CC2	-14.2
O=C(c1ccccn1)N1CCN(C(c2ccccc2)C(F)(F)F)CC1 (stereo not given)	51.7
Cc1csc(N2CCC(NCC3(O)CCc4ccccc43)CC2)n1 (stereo not given)	42.6
Cc1cnc2[nH]c(C(F)(F)F)c(CN3CCOCC3)c2c1	-0.232
COc1cccc(CC(=O)N2CCC(c3ccn4nccc4n3)CC2)c1	23.9
CS(=O)(=O)c1ccc(-c2cc(C3CC3)c(C#N)c(N)n2)cc1	-21.2
CC1CCN(c2ncc(C#N)c(N)n2)CC1	-10.3
COc1ccc(-c2nc(CCNC(=O)NCC3CCOC3)co2)cc1 (stereo not given)	1.04
COc1ccc(CNCc2ccnc(N3CCCCC3)c2)cc1OC	37.2
CCc1ccc(C2COCCN2C(=O)Nc2cccc(C(C)=O)c2)o1 (stereo not given)	-2.9
CN1CCO[C@@H]2CN(S(=O)(=O)c3ccccc3)CC[C@@H]2C1	4.02
C[C@@H]1CN(S(=O)(=O)N2CCOCC2)C[C@@]1(O)C1CC1	38.75
N#Cc1cnc2ccccc2c1N1CCN(CCC(=O)O)CC1	5.87
CCn1cnnc1CCNC(=O)c1ccc(Br)cc1F	25.5
COc1ccc(-c2nnsc2C(=O)N2CCN(C(C)=O)CC2)cc1	2.49
O=c1ccncn1Cc1csc(C2CC2)n1	57.5
CC(NC1CCN(CCc2ccncc2)CC1)c1cnn(C(C)C)c1 (stereo not given)	37.9
